# Experimental data: ChEMBL document CHEMBL1157539, “Thousands of chemical starting points for antimalarial lead identification” (Nature, 2010)
# How the values were obtained:
# Type in all cases: functional
# [1] = test system: Plasmodium falciparum; experiment: GSK_TCMDC: Inhibition of Plasmodium falciparum 3D7 in whole red blood cells, using parasite LDH activity as an index of growth. Test compounds present at 2uM
# [2] = test system: Plasmodium falciparum; experiment: GSK_TCMDC: Inhibition of Plasmodium falciparum Dd2 in whole red blood cells, using parasite LDH activity as an index of growth. Test compounds present at 2uM
# [3] = test system: HepG2; experiment: GSK_TCMDC: Percent inhibition of human HepG2 cell line. Test compounds present at 10uM.
Compound,Inhibition [1] [%],Inhibition [2] [%],Inhibition [3] [%]
Cc1ccc(NC(=O)c2ccc(N3CCN(c4ccncc4)CC3)cc2)cc1F.O=C(O)C(F)(F)F,100,79,47
COC(=O)[C@@H](NC(=O)[C@@H](Nc1ccc(C#N)c2ccccc12)C(C)(C)C)c1ccc(O)cc1,100,74,0
O=C(Nc1ccc(S(=O)(=O)N2CCOCC2)cc1)c1cc(-c2cc(Cl)ccc2O)n[nH]1,96,59,40
Cc1cccc2nc(-c3cccc(-c4cccc(NC(=O)NCc5ccccc5)c4)c3)[nH]c12,94,27,12
CC(=O)N(C)c1cccc(C(=O)Nc2cccc(-c3ccc(-c4nc5cc(C(F)(F)F)ccc5[nH]4)cc3)c2)c1,90,31,63
CCCCCC(C)C(C)c1cc(O)c2c(c1)OC(C)(C)CC2c1cc[n+]([O-])cc1 (stereo not given),96,7,0
O=C(CN1CCN(S(=O)(=O)C=Cc2ccccc2)CC1)Nc1cc(C(F)(F)F)ccc1Cl,96,63,23
c1ccc(-c2nnc(-c3ccccn3)nc2NC2CCCCC2)cc1,97,80,74
CCCOc1ccc(C(F)(F)F)cc1NC(=O)c1nc2nc(C)cc(C)n2n1,90,88,7
Cc1ccc(NC(=O)c2ccc3ncccc3c2)cc1OC1CCN(Cc2ccsc2)CC1.O=C(O)C(F)(F)F,93,29,21
COc1ccc2nccc([C@@H](O)CN3CCC(NCc4ccc5c(n4)NCCC5)CC3)c2c1,100,39,21
CCCC(C)Nc1nc(C)cc(N[C@@H](Cc2ccccc2)C(=O)NCCc2ccccc2)n1.O=C(O)C(F)(F)F (stereo not given in full),97,68,11
CC(=O)Oc1c(C2CCN(CCCCNC(=O)c3ccc(NC(=O)c4ccc(Cl)cc4)cc3)CC2)ccc2ccccc12,100,92,24
Cl.N#Cc1ccc(-c2ccc3nc(N4CCCN(C5CCC5)CC4)ccc3c2)cc1,96,14,36
Cc1nnc2c(N(C(=O)NCCc3ccccc3)C(=O)NCCc3ccccc3)cc3cc(Cl)ccc3n12,91,34,0
O=C1Nc2cccc3c2C1(CCCCN1CCC(c2c(-c4ccccc4)[nH]c4ccccc24)CC1)CCC3 (stereo not given),84,33,18
COc1ccc(O)c(C(=O)c2cc(C(=O)NC3CCCCC3)c(=O)n(C3CCCCC3)c2)c1,99,62,8
COc1ccc(NC(C)C(=O)Nc2ccc(Br)cc2)cc1S(=O)(=O)N1CCCCC1 (stereo not given),99,97,2
O=C(Nc1cccc(-c2ccc(-c3nc4cc(F)ccc4[nH]3)s2)c1)c1ccncc1,96,29,74
COc1ccc(CCNCCCCCCNCCc2ccc(Cl)c3ccccc23)cc1OC.Cl,100,28,100
CCCCCCN1CCC(NCc2ccc(C)cc2)CC1.O=C(O)C(F)(F)F,93,4,16
CN1CCN(CC(=O)Nc2ccc(-c3cccc(-c4nc5cc(C(F)(F)F)ccc5[nH]4)c3)cc2)CC1,100,93,45
CCNC(=O)Nc1ccc(-c2cnc(N)c(-c3nc4ccc(OC)cc4[nH]3)c2)cc1,100,43,51
Cc1cc2nc(-c3ccc(C(=O)NCCCc4ccccc4)cc3)[nH]c2cc1C,91,5,7
CN(C)c1ccc(-c2nnc(Sc3ccc(C#N)c([N+](=O)[O-])c3)n2Cc2ccco2)cc1,95,79,3
CN1CCN(Cc2cccc(-c3ccc4c(Nc5ccc(F)cc5Cl)ccnc4c3)c2)CC1,100,100,20
Oc1cc(NC[C@@H]2CCC[C@@H]2NCc2ccc(Cl)c(Cl)c2)nc2ccccc12,100,75,9
O=C(Nc1cccc(CN2CCCN(Cc3ccc(O)cc3)CC2)c1)c1cccc(Cl)c1.O=C(O)C(F)(F)F,96,41,10
Cc1cc(N[C@@H](Cc2ccccc2)C(=O)NCc2cccs2)nc(NCCc2ccccc2)n1.O=C(O)C(F)(F)F,92,61,6
CC1CN(Cc2cccc(F)c2)CCN1c1ccc(NC(=O)c2ccc(F)cc2)cc1.O=C(O)C(F)(F)F (stereo not given),96,92,0
